# Laboratory results from PubChem BioAssay.
# Records with an inconclusive call do not appear. The source made the active and inactive calls.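 Rule for the calls, unless noted: active = differentiation response of at least 50%, scaled between solvent and reference control, from cells with both markers; inactive = the rest.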
# Columns and labels:
# [1] = yeast TOR pathway RPL19A-GFP modulators, primary screen, cell-based, S. cerevisiae, multiplex flow cytometry (AID 1862; in the data active = percent of DMSO control GFP below about 86%;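 note: lower values mimic rapamycin by blocking the RPL19A rise seen in DMSO cells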); settings: S. cerevisiae RPL19A-GFP strain, flow cytometry fluorescence, 3 h; at 10 µM; stronger effect = lower value
# [2] = modulators of MEP2-GFP levels in yeast, primary screen, S. cerevisiae, multiplex flow cytometry (AID 1867;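 active = GFP response, as percent of the DMSO control, above the screen-wide mean plus 3 SD, about 139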;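 note: median GFP channel fluorescence of barcode-gated MEP2-GFP cells measured by flow cytometry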); settings: S. cerevisiae MEP2-GFP strain, 3 h, at 10 µM, stronger effect = higher value, 100% means same as DMSO wells
# [3] = modulators of CIT2-GFP expression in yeast, primary screen, S. cerevisiae, GFP fusion, multiplex flow cytometry (AID 1870;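 active = percent response above a set limit, the screen-wide mean plus 3 SD, cut at about 130% in these data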;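 note: barcoded CIT2-GFP strain pooled with four other GFP strains with rapamycin as positive control; median GFP fluorescence per well over plate mean of DMSO wells so 100% = DMSO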); settings: 3 h, at 10 µM, stronger effect = higher value
# [4] = modulators of LAP4-GFP expression in yeast, primary screen, S. cerevisiae, multiplex flow cytometry (AID 1873;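 active = GFP signal, as percent of the solvent control, above the screen mean plus 3 SD, about 149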); settings: 3 h, at 10 µM, stronger effect = higher value
# [5] = modulators of AGP1-GFP expression in yeast TOR pathway, primary screen, cell-based, multiplex flow cytometry, S. cerevisiae (AID 1887;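 active = GFP signal above the screen-wide mean plus 3 SD, that is over about 124.5% of the solvent control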;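 note: AGP1-GFP fusion strain of S. cerevisiae within a five-strain barcoded multiplex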); settings: 3 h, at 10 µM, stronger effect = higher value
# [6] = inhibitors of CD8+ T cell-vesicle binding, pilot screen, LFA-1/ICAM-1 modulator project, MLPCN validation set, flow cytometry (AID 2523;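 active = response below a set limit, under 55% cells CD8-positive and vesicle-bound, and CD8 cells' 90th-percentile brightness under 279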;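 for vesicle binding response: mean PE anti-B7-1 fluorescence of CD8+ cells relative to row control; 100% = QL9-loaded vesicles with DMSO vehicle in the same plate row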); settings: 2C mouse CD8+ T cells, at 7 µM, stronger effect = lower value; double positive events: measured here: CD8+/vesicle+ event percentage
# [7] = molecular target: Integrin beta-1 (Homo sapiens) + Integrin alpha-4 (Homo sapiens) (UniProt P13612+P05556); experiment: inhibition of HUTS-21 binding to VLA-4, pilot screen, VLA-4 allosteric modulator project, U937 cells, HUTS-21 mAb, flow cytometry, validation set (AID 2674;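 active = inhibition above 50%, about 3 SD of the validation set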;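 note: antibody binding induced by the VLA-4 ligand LDV present at three times its Kd; 0% = LDV ligand with antibody and no compound and 100% = antibody without LDV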); settings: HUTS-21 LIBS mAb binding, at 6.7 µM, stronger effect = higher value, binding induced by LDV ligand
# Chain of Integrin beta-1 (Homo sapiens) + Integrin alpha-4 (Homo sapiens) (P05556 whole entry, looked up): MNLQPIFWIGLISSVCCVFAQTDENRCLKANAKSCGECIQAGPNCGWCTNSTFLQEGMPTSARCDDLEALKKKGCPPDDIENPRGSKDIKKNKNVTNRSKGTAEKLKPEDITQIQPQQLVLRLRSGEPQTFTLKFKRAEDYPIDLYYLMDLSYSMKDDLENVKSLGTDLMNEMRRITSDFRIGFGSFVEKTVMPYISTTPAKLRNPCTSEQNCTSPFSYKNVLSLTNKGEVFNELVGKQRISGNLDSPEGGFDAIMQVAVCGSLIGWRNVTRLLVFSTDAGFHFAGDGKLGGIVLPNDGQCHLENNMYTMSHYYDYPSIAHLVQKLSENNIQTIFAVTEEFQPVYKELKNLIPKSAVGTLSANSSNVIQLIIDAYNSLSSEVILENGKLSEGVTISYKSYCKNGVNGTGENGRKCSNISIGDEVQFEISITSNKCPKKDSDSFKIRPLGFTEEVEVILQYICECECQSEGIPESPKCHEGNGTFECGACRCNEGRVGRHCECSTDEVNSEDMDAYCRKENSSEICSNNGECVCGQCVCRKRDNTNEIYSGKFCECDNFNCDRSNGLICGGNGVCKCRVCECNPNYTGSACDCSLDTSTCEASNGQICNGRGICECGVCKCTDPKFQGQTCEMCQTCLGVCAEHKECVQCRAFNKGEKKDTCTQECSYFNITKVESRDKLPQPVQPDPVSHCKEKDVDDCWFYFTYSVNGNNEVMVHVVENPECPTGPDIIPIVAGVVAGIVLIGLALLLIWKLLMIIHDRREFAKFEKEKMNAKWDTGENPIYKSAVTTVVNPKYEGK
# Chain of Integrin beta-1 (Homo sapiens) + Integrin alpha-4 (Homo sapiens) (P13612 whole entry, looked up): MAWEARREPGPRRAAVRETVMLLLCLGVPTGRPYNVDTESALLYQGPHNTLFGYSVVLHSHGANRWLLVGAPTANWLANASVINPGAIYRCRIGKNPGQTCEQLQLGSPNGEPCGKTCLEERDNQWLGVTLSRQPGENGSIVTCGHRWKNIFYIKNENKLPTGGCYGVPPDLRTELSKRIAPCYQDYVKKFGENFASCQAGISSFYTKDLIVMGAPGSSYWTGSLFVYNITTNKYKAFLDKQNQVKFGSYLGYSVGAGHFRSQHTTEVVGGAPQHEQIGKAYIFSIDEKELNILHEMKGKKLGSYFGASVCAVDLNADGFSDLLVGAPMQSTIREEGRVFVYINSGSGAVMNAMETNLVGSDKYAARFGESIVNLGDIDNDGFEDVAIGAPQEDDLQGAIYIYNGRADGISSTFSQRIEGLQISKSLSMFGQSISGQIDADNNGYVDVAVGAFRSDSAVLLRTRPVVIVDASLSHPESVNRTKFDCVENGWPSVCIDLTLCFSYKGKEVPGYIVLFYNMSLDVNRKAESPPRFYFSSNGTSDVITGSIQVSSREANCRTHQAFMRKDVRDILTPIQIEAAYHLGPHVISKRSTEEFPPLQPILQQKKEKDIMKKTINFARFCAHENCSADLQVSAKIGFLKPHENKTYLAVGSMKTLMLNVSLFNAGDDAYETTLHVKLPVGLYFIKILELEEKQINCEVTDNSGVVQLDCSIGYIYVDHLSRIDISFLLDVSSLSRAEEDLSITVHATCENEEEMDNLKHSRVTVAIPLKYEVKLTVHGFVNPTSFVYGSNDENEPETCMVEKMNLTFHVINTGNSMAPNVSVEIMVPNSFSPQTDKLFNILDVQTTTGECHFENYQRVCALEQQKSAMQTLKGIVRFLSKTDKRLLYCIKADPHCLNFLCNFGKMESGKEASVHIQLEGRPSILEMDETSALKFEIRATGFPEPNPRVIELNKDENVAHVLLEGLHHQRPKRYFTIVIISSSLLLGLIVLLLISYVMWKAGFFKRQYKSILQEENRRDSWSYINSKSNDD
# [8] = superoxide lowering in aged yeast cells, pilot screen, validation compound set (AID 2706;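 active = superoxide response below 65% of plate, a cut near 3 SD across the whole screen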;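 note: yeast exposed to compound for one week at 30 degrees C before staining; 100% = mean of all compound wells on the same plate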); settings: S. cerevisiae aging, superoxide DHE fluorescence; at 10 µM, stronger effect = lower value
# [9] = molecular target: AP-2 complex subunit beta (Homo sapiens) (UniProt P63010); experiment: inhibitors of arrestin peptide binding to AP2, pilot screen, biochemical, validation set, GST-AP2 beads, flow cytometry (AID 504541;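 active = inhibition above 54%, about 3 SD of non-fluorescent compounds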;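 note: AP2 carries R879A mutation and is captured from E. coli lysate; bead-bound FITC arrestin peptide fluorescence measuring arrestin peptide binding to AP2; 0% = DMSO wells and 100% = excess unlabeled arrestin peptide control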); settings: FITC arrestin peptide, at 10 µM, stronger effect = higher value, AP2 beta2 appendage fragment, R879A mutant
# Chain of AP-2 complex subunit beta (Homo sapiens) (P63010 whole entry, looked up, the tested form may be a part, one chain of several): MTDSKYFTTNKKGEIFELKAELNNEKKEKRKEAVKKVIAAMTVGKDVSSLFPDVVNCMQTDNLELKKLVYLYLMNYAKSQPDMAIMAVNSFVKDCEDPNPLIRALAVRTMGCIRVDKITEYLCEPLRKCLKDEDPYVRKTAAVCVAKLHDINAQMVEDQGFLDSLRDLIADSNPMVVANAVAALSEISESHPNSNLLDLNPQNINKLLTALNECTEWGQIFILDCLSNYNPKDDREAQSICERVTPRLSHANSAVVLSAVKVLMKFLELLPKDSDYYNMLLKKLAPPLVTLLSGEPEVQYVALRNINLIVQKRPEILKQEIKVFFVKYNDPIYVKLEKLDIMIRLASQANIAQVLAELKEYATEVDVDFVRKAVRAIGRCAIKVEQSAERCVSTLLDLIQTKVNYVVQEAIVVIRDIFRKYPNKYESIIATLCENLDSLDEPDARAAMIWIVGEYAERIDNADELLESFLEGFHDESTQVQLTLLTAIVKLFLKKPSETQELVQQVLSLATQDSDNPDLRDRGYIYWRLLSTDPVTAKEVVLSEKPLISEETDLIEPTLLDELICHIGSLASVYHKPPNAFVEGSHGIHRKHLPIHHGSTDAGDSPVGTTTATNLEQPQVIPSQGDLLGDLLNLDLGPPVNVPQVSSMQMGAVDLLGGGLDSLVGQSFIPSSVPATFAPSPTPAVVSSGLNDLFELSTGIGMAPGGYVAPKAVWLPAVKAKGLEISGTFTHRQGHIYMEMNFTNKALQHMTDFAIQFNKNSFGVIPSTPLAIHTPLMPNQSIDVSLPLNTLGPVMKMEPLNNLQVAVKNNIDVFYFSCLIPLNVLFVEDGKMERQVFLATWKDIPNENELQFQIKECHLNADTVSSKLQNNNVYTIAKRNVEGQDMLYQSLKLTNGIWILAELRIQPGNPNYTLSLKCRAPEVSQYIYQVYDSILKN
# [10] = yeast V-ATPase proton transport modulators, S. cerevisiae, pHLuorin, HTS validation (AID 504600; in the data active = response above about 15%;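 note: plate controls were DMSO for no effect and reference compound for full effect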); settings: S. cerevisiae pHLuorin cytosolic pH, at 10 µM, stronger effect = higher value
# [11] = system: anti-desmoglein-3 scFv antibody binding to human DSG3; experiment: inhibitors of anti-DSG3 scFv binding to DSG3, pilot screen, biochemical, validation compound set, bead-based, flow cytometry (AID 588368;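 active = binding below the plate cutoff, the plate median minus 3 SD, with a reading above zero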;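 note: signal is the median channel fluorescence of bead-bound GFP antibody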); settings: Protein G beads, DSG3-Fc, scFv-GFP binding, at 10 µM, stronger effect = lower value
# [12] = inhibitors of fungal efflux pumps CDR1, CDR2, MDR1, pilot screen, validation compound set, multiplex, phenotypic (AID 588506;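 active = efflux inhibition above 0.42, the validation set average plus 4 SD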;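 note: Nile Red retained in cells so higher fluorescence means more efflux inhibition; 0 = negative control wells and 1 = enniatin B 25 µM full block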); settings: S. cerevisiae pump-expressing triplex, Nile Red efflux flow cytometry; at 10 µM; stronger effect = higher value; the pumps come from Candida albicans
# [13] = molecular target: ATP-binding cassette sub-family B member 6 (Homo sapiens) (UniProt Q9NP58); experiment: ABCB6 transporter inhibitors, pilot screen, K562-ABCB6 cells, flow cytometry, validation set (AID 588550;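 active = inhibition above the screen-wide mean plus 3 SD, about 51%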;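 note: 0% = DMSO wells and 100% = benzethonium chloride 70 µM positive control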); settings: K562-ABCB6 porphyrin accumulation, 1 h, at 10 µM, stronger effect = higher value
# Chain of ATP-binding cassette sub-family B member 6 (Homo sapiens) (Q9NP58 whole entry, looked up): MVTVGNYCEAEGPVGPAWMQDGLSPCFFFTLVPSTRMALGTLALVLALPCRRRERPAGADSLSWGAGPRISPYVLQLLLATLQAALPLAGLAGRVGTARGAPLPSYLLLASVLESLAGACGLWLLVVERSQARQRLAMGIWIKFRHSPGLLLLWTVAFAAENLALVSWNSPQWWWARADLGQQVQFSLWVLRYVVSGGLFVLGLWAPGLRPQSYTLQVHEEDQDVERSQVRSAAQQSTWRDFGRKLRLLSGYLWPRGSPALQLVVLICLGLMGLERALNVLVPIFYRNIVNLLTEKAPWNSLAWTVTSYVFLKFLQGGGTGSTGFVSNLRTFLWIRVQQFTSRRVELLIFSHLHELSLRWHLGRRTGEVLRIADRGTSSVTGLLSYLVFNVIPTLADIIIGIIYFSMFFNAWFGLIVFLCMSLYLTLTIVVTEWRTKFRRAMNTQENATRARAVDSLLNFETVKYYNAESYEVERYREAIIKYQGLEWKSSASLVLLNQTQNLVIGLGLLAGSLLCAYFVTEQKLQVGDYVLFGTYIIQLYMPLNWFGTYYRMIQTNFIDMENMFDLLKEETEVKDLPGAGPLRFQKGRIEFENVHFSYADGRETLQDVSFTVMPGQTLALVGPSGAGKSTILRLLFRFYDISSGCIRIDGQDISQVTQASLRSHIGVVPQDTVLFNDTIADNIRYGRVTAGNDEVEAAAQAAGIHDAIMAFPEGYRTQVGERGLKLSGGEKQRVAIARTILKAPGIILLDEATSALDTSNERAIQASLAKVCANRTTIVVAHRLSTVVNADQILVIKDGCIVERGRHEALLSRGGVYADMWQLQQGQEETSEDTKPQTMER
# [14] = promoters of myeloid differentiation in arrested cells, primary screen, cell-based, GFP/MAC1 double positive, flow cytometry, validation set (AID 588685); settings: ER-HoxA9 marrow cells, stronger effect = higher value, normalized: vehicle 0, fulvestrant 100;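 note: compound exposure lasts four days before antibody staining and flow analysis; 0% = DMSO wells and 100% = 5 µM fulvestrant positive control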
# [15] = molecular target: Beta-adrenergic receptor kinase 1 (Homo sapiens) (UniProt P25098); experiment: GRK2 binders displacing RNA aptamer, biochemical, validation, human GRK2, bead flow cytometry (AID 488806;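 active = aptamer binding inhibition above 30%, about 3 SD of noise from non-fluorescent compounds; inactive = inhibition at or below 30%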); settings: bead-bound GRK2, FAM-aptamer displacement, at 10 µM, stronger effect = higher value
# Chain of Beta-adrenergic receptor kinase 1 (Homo sapiens) (P25098 whole entry, looked up): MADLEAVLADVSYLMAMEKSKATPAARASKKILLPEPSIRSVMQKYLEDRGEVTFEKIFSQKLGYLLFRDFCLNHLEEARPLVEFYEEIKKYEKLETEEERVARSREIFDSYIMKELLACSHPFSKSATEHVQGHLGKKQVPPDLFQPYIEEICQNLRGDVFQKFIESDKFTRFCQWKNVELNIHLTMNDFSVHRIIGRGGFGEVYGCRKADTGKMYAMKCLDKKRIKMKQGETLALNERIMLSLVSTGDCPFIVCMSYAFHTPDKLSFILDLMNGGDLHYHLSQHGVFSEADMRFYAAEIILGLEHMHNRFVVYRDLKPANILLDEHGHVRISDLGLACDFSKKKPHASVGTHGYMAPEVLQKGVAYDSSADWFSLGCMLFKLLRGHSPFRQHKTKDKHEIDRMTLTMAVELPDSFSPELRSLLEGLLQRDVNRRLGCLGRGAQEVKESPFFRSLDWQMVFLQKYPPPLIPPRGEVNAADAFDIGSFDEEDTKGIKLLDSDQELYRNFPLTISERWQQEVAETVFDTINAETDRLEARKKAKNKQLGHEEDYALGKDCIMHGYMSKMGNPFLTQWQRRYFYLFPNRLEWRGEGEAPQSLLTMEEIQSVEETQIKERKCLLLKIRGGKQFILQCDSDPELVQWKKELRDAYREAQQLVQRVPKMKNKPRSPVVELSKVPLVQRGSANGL
# [16] = molecular target: Beta-2 adrenergic receptor (Homo sapiens) (UniProt P07550); experiment: beta2AR agonists driving receptor internalization, pilot screen, cell-based, FAP fluorogen, flow cytometry, validation set (AID 504459;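 active = percent response above 42, roughly 3 SD of non-fluorescent test compounds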;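 note: agonist-driven loss of surface beta2AR via internalization measured by FAP dye flow cytometry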); settings: Am2.2-beta2AR cells, FAP surface receptor flow cytometry; at 10 µM; stronger effect = higher value
# Chain of Beta-2 adrenergic receptor (Homo sapiens) (P07550 whole entry, looked up): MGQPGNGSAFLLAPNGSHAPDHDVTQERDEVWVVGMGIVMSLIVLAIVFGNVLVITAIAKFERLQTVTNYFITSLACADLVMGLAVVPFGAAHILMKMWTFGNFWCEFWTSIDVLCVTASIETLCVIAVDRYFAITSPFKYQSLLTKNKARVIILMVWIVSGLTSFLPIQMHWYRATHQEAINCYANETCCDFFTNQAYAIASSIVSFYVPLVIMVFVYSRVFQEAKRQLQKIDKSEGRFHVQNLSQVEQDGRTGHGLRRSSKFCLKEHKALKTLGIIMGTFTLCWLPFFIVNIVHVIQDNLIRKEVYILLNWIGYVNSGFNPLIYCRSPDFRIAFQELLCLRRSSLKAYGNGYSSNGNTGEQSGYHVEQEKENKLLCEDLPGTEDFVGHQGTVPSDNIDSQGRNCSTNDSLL
SMILES,percent of DMSO control GFP [1],GFP response vs DMSO [2],percent response of DMSO control [3],GFP response vs DMSO [4],"GFP response, % of DMSO [5]",double positive events [6],vesicle binding response [6],inhibition [7],superoxide response (% of plate) [8],inhibition [9],response [10],binding (% of control) [11],efflux inhibition (fraction of control) [12],inhibition [13],differentiation response [14],aptamer binding inhibition [15],response [16]
CNC[C@H](O)c1ccc(O)c(O)c1,107% (inactive),95.9% (inactive),107% (inactive),97.4% (inactive),103% (inactive),43.9%,162% (inactive),-25.4% (inactive),108% (inactive),2.4% (inactive),2.95% (inactive),103% (inactive),-0.24 (inactive),9% (inactive),-8.27% (inactive),,
NCCCC(=O)O,97.8% (inactive),99.9% (inactive),95.9% (inactive),103% (inactive),96.7% (inactive),57.8%,192% (inactive),10.9% (inactive),103% (inactive),2.65% (inactive),-1.76% (inactive),99.8% (inactive),0.94 (active),-31% (inactive),-13.1% (inactive),0% (inactive),
O=C(CCCN1CCC(O)(c2ccc(Cl)cc2)CC1)c1ccc(F)cc1,101% (inactive),99.3% (inactive),91.9% (inactive),86.8% (inactive),93.7% (inactive),62.6%,48.6% (inactive),9.92% (inactive),,13.3% (inactive),-1.24% (inactive),105% (inactive),0.27 (inactive),21% (inactive),15.9% (inactive),-3% (inactive),-2.5% (inactive)
COc1cc2c(cc1OC)C(c1cc3ccccc3oc1=O)=NC(C)(C)C2,101% (inactive),103% (inactive),107% (inactive),96.4% (inactive),100% (inactive),46.8%,137% (inactive),10.9% (inactive),117% (inactive),-0.33% (inactive),2.07% (inactive),98.7% (inactive),0.1 (inactive),10% (inactive),-13.1% (inactive),3% (inactive),
Cc1ncc([N+](=O)[O-])n1CCO,99.6% (inactive),93.8% (inactive),105% (inactive),97.4% (inactive),94.6% (inactive),59.8%,172% (inactive),10% (inactive),98.8% (inactive),-1.26% (inactive),3.07% (inactive),93.1% (inactive),0.18 (inactive),5% (inactive),-9.89% (inactive),1% (inactive),
Cn1c(=O)oc2cc(S(=O)(=O)N3CCc4ccccc4C3)ccc21,101% (inactive),98.9% (inactive),102% (inactive),89.3% (inactive),97.8% (inactive),58.4%,165% (inactive),15.6% (inactive),95.2% (inactive),7.43% (inactive),2.89% (inactive),98.3% (inactive),-0.05 (inactive),10% (inactive),9.49% (inactive),2% (inactive),
CCC1(c2ccccc2)C(=O)NCNC1=O,102% (inactive),94.1% (inactive),95.4% (inactive),87.4% (inactive),92.6% (inactive),61.9%,285% (inactive),5.77% (inactive),,13.7% (inactive),1.33% (inactive),101% (inactive),0.77 (active),-12% (inactive),13.9% (inactive),2% (inactive),7.83% (inactive)
CC(C)(C)NCC(O)c1cc(O)cc(O)c1 (configuration not stated),97.8% (inactive),102% (inactive),95.1% (inactive),106% (inactive),119% (inactive),61.6%,190% (inactive),-15.6% (inactive),113% (inactive),-13.2% (inactive),-6.14% (inactive),100% (inactive),-0.04 (inactive),6% (inactive),-4.99% (inactive),,
Cc1cc(OC(C(=O)O)c2ccccc2)c2c(C)c(Cc3ccccc3)c(=O)oc2c1 (configuration not stated),103% (inactive),98.9% (inactive),97.9% (inactive),100% (inactive),95.1% (inactive),54.5%,160% (inactive),-3.04% (inactive),115% (inactive),1.35% (inactive),5.52% (inactive),95.4% (inactive),-0.05 (inactive),7% (inactive),-3.43% (inactive),2% (inactive),
COc1ccc(CCN(C)CCCC(C#N)(c2ccc(OC)c(OC)c2)C(C)C)cc1OC (configuration not stated),105% (inactive),104% (inactive),98.8% (inactive),95.4% (inactive),99.7% (inactive),63.8%,183% (inactive),2.56% (inactive),101% (inactive),53.9% (inactive),1.25% (inactive),102% (inactive),,2% (inactive),24% (inactive),-1% (inactive),
